Measurements published in the supplement of paper PMC6522484.
± gives the standard deviation of the averaged measurements.

How the values were obtained:
[1] = test system: DLD1; experiment: cell viability (CellTiter-Glo) relative to plate median (fraction of plate median); higher = more viable cells; conditions: 5 µM; treatment time 24 h; reporter: 7TFP
How it was run: (§1)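 Cells were seeded in 384-well plates; these were colorectal cancer lines stably transduced with lentiviral 7TFP or TCF4/Wnt firefly luciferase reporters. After 24 h, library compounds went in at a final 5 µM, and exposure lasted 24 h. Parallel plates were then read for firefly luciferase or CellTiterGlo luminescence, each well normalised to its plate median, with two independent replicates averaged.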

[2] = test system: HCT116; experiment: as above; conditions: 5 µM; treatment time 24 h; reporter: TCF4/Wnt
How it was run: as §1

[3] = test system: SW480; experiment: as above; conditions: 5 µM; treatment time 24 h; reporter: 7TFP
How it was run: as §1

[4] = test system: DLD1; experiment: TCF/Wnt firefly luciferase reporter signal relative to plate median (fraction of plate median); higher = higher Wnt reporter signal; conditions: 5 µM; treatment time 24 h; reporter: 7TFP
How it was run: as §1

[5] = test system: SW480; experiment: as above; conditions: 5 µM; treatment time 24 h; reporter: 7TFP
How it was run: as §1

SMILES | cell viability [1] | cell viability [2] | cell viability [3] | TCF/Wnt firefly luciferase reporter signal [4] | TCF/Wnt firefly luciferase reporter signal [5]
C=C1C[C@H]2[C@@H]3C=C(C)C4=CC(=O)CC[C@]4(C)[C@H]3CC[C@]2(C)[C@@]1(OC(C)=O)C(C)=O | 0.99 ± 0.042 | 1 ± 0.11 | 1.01 | 0.986 ± 0.076 | 0.902 ± 0.094
O=C(/C=C(\O)c1ccccc1)c1ccccc1O [2',beta-DIHYDROXYCHALCONE] | 1.07 ± 0.16 | 1.17 ± 0.16 | 1.08 ± 0.014 | 1.01 ± 0.17 | 1.1 ± 0.021
CNCC[C@H](Oc1cccc2ccccc12)c1cccs1 | 1.03 ± 0.067 | 1.06 ± 0.021 | 1.05 ± 0.028 | 0.87 ± 0.023 | 0.97 ± 0.021
C=C1CC[C@H](O)C/C1=C/C=C1\CCC[C@]2(C)[C@@H]([C@H](C)CCCC(C)C)CC[C@@H]12 | 1.025 ± 0.0071 | 0.969 ± 0.044 | 0.97 ± 0.057 | 0.84 ± 0.04 | 0.882 ± 0.054
NCCCCN | 0.96 ± 0.047 | 0.983 ± 0.02 | 0.97 ± 0.057 | 1.18 ± 0.15 | 1.1 ± 0.05
CC1(C)C(O[C@@H]2OC[C@@H](O)[C@H](O)[C@H]2O)CC[C@]23CC24CC[C@]2(C)[C@@H]([C@@]5(C)CC[C@@H](C(C)(C)O)O5)[C@H](O)C[C@@]2(C)C4C[C@@H](O[C@@H]2O[C@H](CO)[C@@H](O)[C@H](O)[C@H]2O)C13 (stereo not given in full) | 0.987 ± 0.033 | 0.961 ± 0.016 | 0.9815 ± 0.0064 | 1 ± 0.011 | 1.075 ± 0.0071
COc1ccc(C(=O)O)c(O)c1OC | 0.991 ± 0.055 | 0.977 ± 0.12 | 0.9195 ± 0.00071 | 0.803 ± 0.069 | 0.905 ± 0.19
CC(=O)O[C@@H]1C[C@H]2C(C)(C)C(=O)C=C[C@]2(C)[C@H]2CC[C@@]3(C)[C@H](c4ccoc4)OC(=O)[C@H]4O[C@]43[C@@]21C | 1.01 ± 0.025 | 1.07 ± 0.042 | 0.97 ± 0.018 | 1.19 ± 0.05 | 1.11 ± 0.028
C=C(C)[C@@H]1CC[C@]2(C(=O)O[C@@H]3O[C@H](CO[C@@H]4O[C@H](CO)[C@@H](O[C@@H]5O[C@@H](C)[C@H](O)[C@@H](O)[C@H]5O)[C@H](O)[C@H]4O)[C@@H](O)[C@H](O)[C@H]3O)CC[C@]3(C)[C@H](C[C@@H](O)[C@@H]4[C@@]5(C)[C@@H](CC(=O)O)OC(C)(C)[C@@H]5CC[C@]43C)[C@@H]12 [Isochiisanoside (6)] | 0.92 ± 0.055 | 0.934 ± 0.0028 | 0.915 ± 0.066 | 0.953 ± 0.15 | 0.945 ± 0.0071
CC[C@H](CC[C@@H](C)[C@H]1CC[C@H]2[C@@H]3CC=C4C[C@@H](O)CC[C@]4(C)[C@H]3CC[C@]12C)C(C)C [beta-SITOSTEROL] | 1.07 ± 0.13 | 1.03 ± 0.035 | 1.13 ± 0.014 | 0.872 ± 0.0028 | 1.02 ± 0.035
O=C(NCO)c1cccnc1 | 0.952 ± 0.027 | 0.921 ± 0.022 | 1.04 ± 0.028 | 1.02 ± 0.13 | 0.959 ± 0.013
O=C(/C=C/C=C/c1ccc2c(c1)OCO2)N1CCCCC1 | 1 ± 0.038 | 1.05 ± 0.12 | 1.03 | 1.16 ± 0.18 | 1.08 ± 0.19
C=C(C)[C@H]1COc2cc3oc(=O)ccc3cc2O1 | 1.1 ± 0.17 | 0.968 ± 0.026 | 1.09 ± 0.057 | 1.06 ± 0.092 | 1.1 ± 0.042
CC(C)=CCc1c(O)cc(C)oc1=O | 1.05 ± 0.17 | 1.07 ± 0.12 | 1.055 ± 0.0071 | 1.06 ± 0.1 | 1.03 ± 0.071
O=C(O)/C=C(\CC(=O)O)C(=O)O | 1.05 ± 0.014 | 0.98 ± 0.018 | 1 ± 0.011 | 1.11 ± 0.035 | 0.978 ± 0.059
